Among all 310,000 compounds or so, about 14,000 (4.5%) showed an effect of 50% or more. The effect is printed as a negative number. The list comes from a sample in which strong results are over-represented; it also holds similar structures and randomly drawn compounds.
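Note: peak tail current of the secondary pulse compared with the same well before compound.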

Chain of human ether-à-go-go-related gene (hERG) potassium channel (Q12809 whole entry, looked up): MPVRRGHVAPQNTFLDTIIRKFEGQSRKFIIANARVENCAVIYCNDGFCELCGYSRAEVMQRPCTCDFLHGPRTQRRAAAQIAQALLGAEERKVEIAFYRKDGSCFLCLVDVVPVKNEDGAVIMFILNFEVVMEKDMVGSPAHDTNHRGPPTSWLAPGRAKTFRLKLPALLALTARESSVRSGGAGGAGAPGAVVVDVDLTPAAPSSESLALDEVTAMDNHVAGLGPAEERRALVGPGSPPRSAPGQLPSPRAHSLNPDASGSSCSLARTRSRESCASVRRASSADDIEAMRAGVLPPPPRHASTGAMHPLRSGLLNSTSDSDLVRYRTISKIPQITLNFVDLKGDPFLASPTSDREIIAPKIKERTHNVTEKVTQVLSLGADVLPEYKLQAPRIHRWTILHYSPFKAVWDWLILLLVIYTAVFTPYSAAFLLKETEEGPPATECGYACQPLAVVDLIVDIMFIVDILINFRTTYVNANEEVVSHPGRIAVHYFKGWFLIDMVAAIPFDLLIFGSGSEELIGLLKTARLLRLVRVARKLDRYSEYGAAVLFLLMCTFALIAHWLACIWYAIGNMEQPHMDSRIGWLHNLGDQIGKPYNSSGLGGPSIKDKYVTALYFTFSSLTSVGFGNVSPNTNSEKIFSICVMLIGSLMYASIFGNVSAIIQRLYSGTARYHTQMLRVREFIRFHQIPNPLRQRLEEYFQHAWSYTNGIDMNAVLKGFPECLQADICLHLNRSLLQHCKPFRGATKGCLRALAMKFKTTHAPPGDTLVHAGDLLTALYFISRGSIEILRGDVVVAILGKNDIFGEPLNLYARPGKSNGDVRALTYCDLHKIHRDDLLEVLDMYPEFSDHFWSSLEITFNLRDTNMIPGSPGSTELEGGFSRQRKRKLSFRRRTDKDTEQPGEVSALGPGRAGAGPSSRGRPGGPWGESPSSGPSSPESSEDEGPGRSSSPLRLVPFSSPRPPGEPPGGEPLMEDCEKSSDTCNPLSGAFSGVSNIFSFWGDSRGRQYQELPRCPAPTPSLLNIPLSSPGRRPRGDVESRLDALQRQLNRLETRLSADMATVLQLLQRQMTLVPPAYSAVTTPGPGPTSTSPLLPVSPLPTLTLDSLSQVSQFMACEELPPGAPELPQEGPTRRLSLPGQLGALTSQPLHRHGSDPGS

The test addresses human ether-à-go-go-related gene (hERG) potassium channel (human, UniProt Q12809). The test is described as follows: primary screen, population patch clamp on CHO cells stably expressing hERG; higher = less effect of the substance.
Regarding `CCN(CC)CCn1c2c(c(SCC(=O)Nc3cc(C)on3)nc1=O)CCCC2`, the “hERG current change (%, negative = inhibition) at 10uM” value is recorded as -25%.
The result for `CCOc1ccc(N(C(C)C(=O)NCc2ccco2)S(C)(=O)=O)cc1` (centres unmarked) reads -2.31%; that for `CN(C)CCN(C(=O)CCS(=O)(=O)c1ccccc1)c1nc2c(F)cccc2s1`, 13.6%.
The result for `O=C(O)c1cc(O)ccc1NC(=O)C1CCCO1` (centres unmarked) reads -0.924%; that for `CCCn1c(=N)n(CC(O)c2ccco2)c2ccccc21.Cl` (centres unmarked), -43.8%; that for `O=C(Nc1cccc(Cl)c1)N1CCN(C/C=C/c2ccccc2)CC1`, -68.5%.
Consider `COc1ccc(-n2c(Cc3cccn3C)nnc2SCC(=O)Nc2nccs2)cc1`, for which the “hERG current change (%, negative = inhibition) at 10uM” value is -9.82%.
The result for `O=C(CCCc1ccccc1)Nc1ccnn1C1CCN(Cc2ccccc2)CC1` reads -77.3%; that for `Cc1cccc(-n2nc(C(=O)c3ccco3)cc(-c3nc4ccccc4[nH]3)c2=N)c1`, -65.7%; that for `CCOC(=O)c1ccc(NC(=O)c2cc3c(s2)CCC3)cc1`, 6.15%.
For `CCCCn1c(SCC(=O)c2ccccc2)nc2ccsc2c1=O`, the “hERG current change (%, negative = inhibition) at 10uM” value is recorded as 1.38%.
With `CCN(CC)P(=O)(Nc1ccc(Br)cc1)c1c(C)nn(CCC#N)c1NC(=O)c1ccc(Cl)cc1` (centres unmarked) the figure was 7.19%; with `Cc1ccccc1C(=O)N1CCC(C(=O)Nc2ccccn2)CC1`, 11.9%.
With `Cc1cc(C)c(CN2CCC(N3CCC(C(=O)NCC4CCCO4)CC3)CC2)cc1C` (centres unmarked) the figure was -24.4%; with `O=C(C1=C[C@@H](C2CCCCC2)C[C@@H](OCc2ccc(CO)cc2)O1)N1CCN(Cc2ccccc2)CC1`, -25.4%.
For `Fc1ccc(C2CCCN2Cc2nc(Cc3ccccc3)no2)cc1` (centres unmarked), the “hERG current change (%, negative = inhibition) at 10uM” value was -15.2%.
With `COc1ccc(C2N(C(=O)C(F)(F)F)C(C)CN2S(=O)(=O)c2ccc(C)cc2)cc1` (centres unmarked) the figure was 11.2%; with `COc1ccccc1-c1nnc(NC(=O)C2=COCCO2)o1`, 14.3%; with `Cl.Clc1ccc(COc2ccccc2CNCc2cccnc2)cc1`, -31.1%.
With `C=CCNC(=O)C1CC(=O)N(c2ccc(Br)cc2)C1` (centres unmarked) the figure was -7.08%; with `O=C(C1COc2ccccc2O1)N1CCN(Cc2ccccc2)CC1` (centres unmarked), -7.63%; with `Cc1ccc(N2CC(c3nc4ccccc4n3C)CC2=O)cc1` (centres unmarked), -21.5%.
With `O=C(CSc1ccccc1)OCC(=O)N1CCN(C(=O)c2ccco2)CC1` the figure was -27%.
As to `CN1CCN(C(=O)c2ccccc2Nc2ccc(SC(F)F)cc2)CC1.Cl`, the “hERG current change (%, negative = inhibition) at 10uM” value is -26%.
With `CC(C)c1ccc(CCNC(=O)CCNC(=O)c2ccc(Br)cc2)cc1` the figure was 5.74%; with `COc1ccc(-c2cnnn2-c2ccc([N+](=O)[O-])cc2)cc1`, -64.6%; with `O=C(NC(Cc1c[nH]c2ccccc12)C(=O)O)c1cccs1` (centres unmarked), 18.6%.
With `O=C(OCC(=O)N1CCN(C(=O)c2ccco2)CC1)c1ccccc1OCc1ccccc1` the figure was -43.3%.
With `Cc1ccccc1N1C(=O)NC(=O)/C(=C\c2cc(C)n(C)c2C)C1=O`, the “hERG current change (%, negative = inhibition) at 10uM” value is listed as -3.79%.
The result for `COc1ccc(CN2CCN(Cc3cc(=O)oc4cc(C)ccc34)CC2)c(OC)c1OC` reads -80.2%; that for `CCNC(=O)COC(=O)c1[nH]c(C)c(C(=O)OC)c1C`, 8.24%.
`Cc1ccc(C(C)NC(=O)c2cccnc2)cc1` (centres unmarked): the “hERG current change (%, negative = inhibition) at 10uM” value is on record as 11.2%.
As to `CCOC(=O)C1(CCOC)CCN(Cc2ccc(C(=O)OC)cc2)CC1`, the “hERG current change (%, negative = inhibition) at 10uM” value came out at -27.2%.
The result for `O=C(O)CC1S/C(=N\N=C/c2ccccc2)N(c2ccc(O)cc2)C1=O` (centres unmarked) reads 13.4%.
With `CC(C)NC(=O)c1ccccc1NC(=O)Cc1ccc([N+](=O)[O-])cc1`, the “hERG current change (%, negative = inhibition) at 10uM” value is -33.8%.
With `O=C(COc1ccccc1)Nc1nc2c(s1)CCCC2` the figure was -20.3%; with `Cc1cc(-c2csc3ncnc(N4CCN(C)CC4)c23)cc(C)c1C`, -65.2%; with `O=C1C2CC=CCC2C(=O)N1c1n[nH]c(Cc2ccccc2)n1` (centres unmarked), 2.31%.
With `CC(C)Cn1nc(C(=O)OCC(=O)NCC(F)(F)F)c2ccccc2c1=O` the figure was -78.2%; with `CCOC(=O)c1c(CN(CC)CC)oc2cc(Br)c(O)cc12`, -79.8%; with `Cc1ccccc1NS(=O)(=O)c1ccc(-c2ccc(=O)[nH]n2)o1`, -2.13%.
The result for `CCC1CCCCN1Cc1ccc(CNC(=O)CCc2nnc3ccc(N4CCCCC4)nn23)o1` (centres unmarked) reads 18.2%; that for `CC(=O)N1N=C(c2cccs2)CC1c1cccs1` (centres unmarked), 5.99%.
For the compound `COc1ccc(CCNC(=O)C2CCN(C(=O)c3cccc(Cl)c3)CC2)cc1OC`, the “hERG current change (%, negative = inhibition) at 10uM” value is 11.5%.
The result for `CC(C)c1ccc(NC(=O)CSc2ncccc2C(=O)Oc2cccc([N+](=O)[O-])c2)cc1` reads 8.39%; that for `COc1ccccc1NC(=O)CNc1ccc(F)c(Cl)c1`, -11.7%.
In the case of `Cc1nc(-c2ccccc2)sc1C(=O)CSc1ccc(F)cc1`, the “hERG current change (%, negative = inhibition) at 10uM” value is -7.92%.
With `O=C(Nc1nccs1)C1CCN(S(=O)(=O)c2ccc(Cl)c(C(F)(F)F)c2)CC1` the figure was -0.668%.
The result for `CC12CCC(=O)N1C(C(=O)NCc1ccc(Cl)cc1Cl)CS2` (centres unmarked) reads -0.564%; that for `CCOC(=O)c1c(CN2CCCCC2C)oc2ccc(OC)cc12.Cl` (centres unmarked), -58.9%; that for `COc1cccc(-c2cc(C(F)(F)F)nc(NCc3ccco3)n2)c1`, 18.8%.
For the compound `COc1ccccc1CCCNC(=O)C1CCC(=O)N(CCc2ccc(Cl)cc2)C1` (centres unmarked), the “hERG current change (%, negative = inhibition) at 10uM” value is reported as -60.5%.
With `CN1C(C(=O)NCc2ccco2)CC2Cn3c(nc4cc(Cl)c(Cl)cc43)C21` (centres unmarked) the figure was -43.2%.
For `COc1ccc(CNC(C)C2COc3ccccc3O2)c(OC)c1.O=C(O)C(=O)O` (centres unmarked), the “hERG current change (%, negative = inhibition) at 10uM” value was -63.2%.
The result for `CCOC(=O)[C@H]1[C@H]2COc3cc(OC)ccc3[C@@H]2N2C(=O)CN(Cc3ccccc3)C(=O)[C@@]12C` reads -8.34%; that for `Cc1ccccc1C(=O)NC(=S)N(C)C1CCCCC1`, 21.2%.
With `COc1cccc(-c2nn(C)c3sc(C(=O)NCCCN(C)Cc4ccccc4)cc23)c1` the figure was -52.2%; with `COc1ccc(CN2CCOCC2)cc1`, 10.7%; with `CCOC(=O)CC(NC(=O)c1cc2cccc(OC)c2oc1=O)c1ccc(OC)cc1` (centres unmarked), -5.76%.
The result for `CCN(CC)S(=O)(=O)c1cccc(C(=O)Nc2ccc(C#N)cc2)c1` reads -77.3%.
For the compound `O=Cc1cccc(Oc2ccc([N+](=O)[O-])cc2[N+](=O)[O-])c1`, the “hERG current change (%, negative = inhibition) at 10uM” value is reported as -55%.
The result for `CCN(C(=O)COC(=O)c1ccccc1NCCO)C1CCS(=O)(=O)C1` (centres unmarked) reads -5.97%.
With `Cc1nnc(NC2=NCCC2)o1` the figure was 3.71%; with `CCCNc1c(NS(=O)(=O)c2cccc(C#N)c2)c(=O)oc2ccccc12`, -58.7%; with `Fc1cccc(-c2cc3nc4c(c(N5CCOCC5)n3n2)CCCC4)c1`, -24.1%.
The result for `NS(=O)(=O)c1cccnc1Nc1cccc(Cl)c1Cl` reads -3.35%.
As to `CN(C)c1cccc(C(=O)NCCCSc2ccccc2)c1`, the “hERG current change (%, negative = inhibition) at 10uM” value is given as 4.72%.
With `O=C(NNS(=O)(=O)c1ccccc1)C1CCCCC1` the figure was 6.38%.
For the compound `O=C1CSC(c2ccc([N+](=O)[O-])cc2)N1Cc1ccccc1` (centres unmarked), the “hERG current change (%, negative = inhibition) at 10uM” value came out at -48.8%.
The result for `CCOCCCN(C(=O)c1snc(C(N)=O)c1N)C(C(=O)NC1CCCC1)c1ccc(F)cc1` (centres unmarked) reads -12%; that for `OCCN(Cc1ccccc1)Cc1ccc(Cl)cc1`, -73%; that for `CN(C)C(/C=C/Nc1ccc(F)cc1)=C(C#N)C#N`, -8.47%.
The result for `CC(C)c1cc(N2CCN(C(=O)c3ccco3)CC2)n2c(nc3ccccc32)c1C#N` reads -34.1%; that for `O=C(/C=C/c1cccs1)NCc1ccccc1`, -2.08%; that for `Cc1c(C(=O)N2CCN(CCc3ccccn3)CC2)oc2ccc(Cl)cc12`, -81.1%.
For the compound `CCCCC(=O)Nc1ccc(C(=O)N2CCCC(C(=O)OCC)C2)cc1` (centres unmarked), the “hERG current change (%, negative = inhibition) at 10uM” value was 7.66%.
The result for `CCn1c2ccccc2c2nnc(SCCN3CCOCC3)nc21` reads 3.2%; that for `Cc1nc2cc(C(F)(F)F)ccc2n1C1CCN(CC(=O)N2CCCC2)CC1`, -13.1%.
The result for `CCOc1cc(C(=O)N=c2sccn2C)cc(Br)c1OC` reads 8.84%.
With `COc1ccc(NC(=O)NNC(=O)c2ccccc2-n2cccc2)cc1OC` the figure was 25.4%; with `Cc1c(CCOC(=O)C23CC4CC(CC(C)(C4)C2)C3)sc[n+]1Cc1ccccc1.[Cl-]`, -34.5%; with `Cc1ccccc1NCN1C(=O)C2CCC(C)(C1=O)C2(C)C` (centres unmarked), -0.978%.
As to `O=[N+]([O-])c1cccc(-n2nncc2-c2ccccc2)c1`, the “hERG current change (%, negative = inhibition) at 10uM” value is on record as -1.23%.
The result for `COc1ccc(C(=O)OCC(=O)c2cc(C)n(CC3CCCO3)c2C)cc1[N+](=O)[O-]` (centres unmarked) reads -42.9%; that for `Br.CN(CC(O)C[NH+]1CCOCC1)S(=O)(=O)[O-]` (centres unmarked), 17%; that for `CN(C)C1=NCCN1CCCC1CCCC1`, -51%.
With `CCCNC(=O)C(Cc1ccc(C(F)(F)F)cc1)NC(=O)c1ccc2ccccc2n1` (centres unmarked) the figure was 14%.
With `Cc1ccc(S(=O)(=O)N(C)C)cc1NC(=O)COC(=O)CSc1ccccc1` the figure was -21.3%; with `Cc1c(CN2CCC(n3nccc3NC(=O)C3CC3)CC2)[nH]c2ccccc12`, -61%; with `CCCn1c(C(C)NC(=O)c2ccccc2)n[nH]c1=S` (centres unmarked), 12.7%.
As to `O=C(Cn1nc(C(=O)O)c2ccccc2c1=O)Nc1ccc(F)cc1`, the “hERG current change (%, negative = inhibition) at 10uM” value was determined as 8.44%.
With `Cc1cc(Nc2ccc(O)cc2)ccc1N` the figure was 14.1%.

The record behind these values is publication PMC4336329 (PLoS ONE, 2015).
